Compound activity from PubChem.
ERb coact inh: blocks coactivator binding to human estrogen receptor beta; Q92731; inhibition, % at 25.6 µM; AID 633; TR-FRET ER-beta LBD / SRC1-Cy5 peptide binding; receptor agonist-loaded with 1 µM estradiol; 1.3% of 86,000 active;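 active = compounds whose percent inhibition of the receptor-coactivator binding signal exceeds about 50% in the single-dose screen, limit read from the data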
Target sequence (Q92731 whole entry, looked up, the tested form may be a part): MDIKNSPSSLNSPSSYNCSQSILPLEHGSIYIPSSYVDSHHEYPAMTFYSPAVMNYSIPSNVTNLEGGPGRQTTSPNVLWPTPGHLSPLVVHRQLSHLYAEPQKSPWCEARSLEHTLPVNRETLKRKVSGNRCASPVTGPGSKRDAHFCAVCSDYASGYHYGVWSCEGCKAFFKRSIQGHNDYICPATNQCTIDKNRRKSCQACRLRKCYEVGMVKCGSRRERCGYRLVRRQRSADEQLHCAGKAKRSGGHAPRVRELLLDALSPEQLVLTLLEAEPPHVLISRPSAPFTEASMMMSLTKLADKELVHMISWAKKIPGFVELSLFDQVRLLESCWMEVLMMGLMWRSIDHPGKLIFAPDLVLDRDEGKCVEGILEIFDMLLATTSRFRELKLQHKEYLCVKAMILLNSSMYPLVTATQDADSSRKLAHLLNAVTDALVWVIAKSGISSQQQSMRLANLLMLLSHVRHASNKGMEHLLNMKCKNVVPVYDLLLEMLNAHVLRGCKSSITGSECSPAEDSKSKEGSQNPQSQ
ERa SRC1 inh: blocks coactivator binding to human estrogen receptor alpha; 1.7% of 86,000 active; TR-FRET ER-alpha LBD / SRC-1 peptide, estradiol-bound; P03372; inhibition, % at 25.6 µM; AID 629; in the data active = inhibition above about 50%
PTPN22 act: activators of human LYP (PTPN22) phosphatase; Q9Y2R2; recombinant LYP, DiFMUP fluorescence; 0 = plate median, 100 = signal doubled; activation, % at 2 µM; 0.11% of 96,000 active;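 active = activation at 2 µM above a set limit, the mean plus 5 SD, cut at about 37% in these data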
FAK inh: blocks human focal adhesion kinase activity. biochemical FAK kinase activity assay. inhibition, %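 (tested at 7 µM)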. 0.84% of 97,000 active. AID 727
ERa coact pot: enhances coactivator binding to human estrogen receptor alpha. P03372. TR-FRET ERalpha-LBD/SRC-Cy5 coactivator binding, 2 h; 100 = basal binding, no effect. coactivator binding (% of control), % at 25.6 µM. 1.3% of 86,000 active; in the data active = activity above about 200%;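 note: binding measured in presence of low estradiol as agonist stimulus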
PTPN22 inh 2: LYP (human) phosphatase inhibition; Q9Y2R2; recombinant LYP catalytic domain, DiFMUP fluorescence; inhibition, % at 2 µM; 0.21% of 96,000 active;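 active = inhibition at 2 µM at or above a set limit, the screen mean plus 3 SD, cut at about 24% in these data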
PTPN22 act conf: LYP (PTPN22) phosphatase activation confirmation; shares compounds with PTPN22 act; Recombinant LYP, DIFMUP fluorescence; zero set by plate's median compound well; activation, % at 2 µM; 100 tested, under 10 active; AID 1031; call rule not given here
FAK inh conf: FAK (human) inhibition confirmed; inhibition, % at 7 µM; FAK kinase biochemical inhibition assay; shares compounds with FAK inh; 28% of 750 active
Numbers stand for hits; i = inactive; nt = no result shown; [ ] = dose if it differs, or a comment. In the library only some 3.4% were active in any assay of this set; here they are far more common. Cut-off read from the data, not from the text of the source, unless noted: active = inhibition above about 19%; inactive = the rest.

SMILES	ERb coact inh	ERa SRC1 inh	PTPN22 act	FAK inh	ERa coact pot	PTPN22 inh 2	FAK inh conf	others
O=C(Nc1ccc2c(c1)OCCO2)c1cccc2nc3ccccc3nc12	nt	nt	i	38	nt	i	i
CCOC(=O)CSCc1c(C#N)c2ccccc2n1C	i	i	39.8	i	i	i	nt	PTPN22 act conf=i
c1coc(-c2nnc3sc(Cc4cccs4)nn23)c1	67	87[fluorescence artefact?]	i	25	i	i	i
Cc1cccc(NC(=S)c2nc3ccccc3s2)c1	nt	nt	i	i	nt	i	nt
CSc1nc(NCc2ccccc2)c2c3c(sc2n1)CN(C)CC3	nt	nt	i	21	nt	i	i
Cc1cc2ccccc2c(=O)[nH]1	i	i	nt	nt	i	nt	nt
Cc1ccc(-c2c(C#N)c(N)nc3c2CCCC3)s1	nt	nt	i	i	nt	i	nt
COc1ccc(-c2nnc(SCC(=O)NCc3cccs3)n2CC(C)C)cc1	i	i	i	i	i	i	nt
Cc1nnc(NCc2ccncc2)c2ccccc12	50[fluorescence artefact?]	60[fluorescence artefact?]	i	23	i	i	i
COc1cccc(C(=O)NC2CC3CCCC(C2)N3CC(=O)Nc2ccccc2)c1 (configuration not stated)	99[fluorescence artefact?]	97[fluorescence artefact?]	i	22	i	i	i
O=c1[nH]c(Nc2ccc(F)cc2)cc2ccccc12	nt	nt	i	36	nt	i	i
COc1ccccc1NC(=O)Cc1noc(CSc2nnc(C)s2)n1	i	i	45.6	i	i	i	nt	PTPN22 act conf=i
Cc1cc(N)ccc1N1CCCC1	nt	nt	i	74	nt	i	58
COc1cccc(-c2nnc3sc(-c4ccccc4)nn23)c1	i	i	nt	nt	i	nt	nt
CC(C)(CS(=O)(=O)[O-])NC(=O)CC[N+](C)(C)CCO	i	i	i	28	i	i	i
COc1ccc(C2=NO[C@@H]3C(=O)N(c4c(C)cccc4C)C(=O)[C@H]23)cc1OC	i	i	i	i	i	i	nt
Cc1nc(NCc2ccco2)c2oc3ccccc3c2n1	nt	nt	i	24	nt	i	i
N#Cc1nc(-c2ccccc2)oc1NCc1ccco1	i	i	i	21	i	i	i
O=C(c1ccc(NS(=O)(=O)c2cccs2)cc1)N1CCCCC1	i	i	i	25.4	i	i	i
Nc1ccc(-c2nc3ccccc3[nH]2)cc1	i	i	i	i	i	i	nt
CCOc1ccc(Nc2nc(Cc3nnc(SCC(=O)c4ccc(C)c(C)c4)o3)cs2)cc1	i	i	i	i	i	i	nt
CN(C)S(=O)(=O)c1ccc2c(c1)C(CC(=O)O)NC2=O (configuration not stated)	i	i	i	i	i	i	nt
Clc1ccc2[nH]c3c(NCC4CCCO4)ncnc3c2c1 (configuration not stated)	i	i	i	22	i	i	i
Cc1cc(NC(=O)CSc2nc(C(C)C)nc3ccccc23)no1	i	i	i	45	i	i	28
O=C(Nc1ccccc1C(=O)NC(Cc1ccccc1)C(=O)NC1CCCCCC1)c1ccccc1 (configuration not stated)	nt	nt	i	i	nt	i	nt
SMILES	ERb coact inh	ERa SRC1 inh	PTPN22 act	FAK inh	ERa coact pot	PTPN22 inh 2	FAK inh conf	others
Oc1ccc2ccccc2c1C=Nc1ccc(N2CCOCC2)cc1	i	i	i	46.0	i	i	49.4
CCOC(=O)c1sc(C)c2c1NC(C)(c1ccccc1)NC2=O (configuration not stated)	i	i	i	i	i	i	nt
O=C(Nc1ccncc1)c1ccc2c(c1)C(=O)N(C1CCCCC1)C2=O	i	i	i	i	i	i	nt
O=C(CC1NCCNC1=O)Nc1ccc2c(c1)OCO2 (configuration not stated)	i	i	i	i	i	i	nt
O=C(Nc1ccc(N2CCCC2)c(Cl)c1)c1ccc2c(c1)OCCO2	i	i	i	i	i	i	nt
CCOc1ccc2nc(NC3=NC(c4ccc(OC)cc4)CC(=O)N3)nc(C)c2c1 (configuration not stated)	nt	nt	i	35.8	nt	i	24.6
CC(C)(C)NC(=S)NCc1cccnc1	nt	nt	i	i	nt	i	nt
CNc1cccccc1=S	i	95.9[fluorescence artefact?]	i	43.6	i	i	i
CCOc1ccc(S(=O)(=O)Nc2ccc(F)cc2)c(C)c1C	i	i	i	i	i	i	nt
